The values that follow come from PubChem BioAssay (Tox21).

The structures appear in SMILES notation. “And” between values parts separate entries of the source, which are not always exact repeats. Identical values can stand only once. Results filed as inconclusive are left out. The source made the active and inactive calls. Unless noted, calls follow the shape of the dose curve; as a rule, active = well fitted curve in the direction sought with a large enough effect in the repeat runs; inconclusive = weak or mixed curves; inactive = no such curve, though single readings can be large; an effect the other way counts as inactive or inconclusive.

Test [1] is described as follows: qHTS assay to identify small molecule antagonists of the sonic hedgehog signaling (Shh) pathway (AID 1259369; calls by dose curve; also: nearly all actives have a fitted effect of over 45% in size; also: potency is read from the fitted curve at half-maximal effect). Summed up: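 Gli1 transcriptional reporter (firefly Luc) in NIH/3T3 background, conditioned-medium activated. 24hr exposure, luminescence endpoint.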
For orientation: qHTS replaces the single test concentration by a dilution series.

Test [2] in a line: qHTS assay to identify small molecule agonists of the androgen receptor (AR) signaling pathway in the presence of an antagonist - cell viability counter screen (AID 1259379).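 Also: MDA-kb2 human breast cancer cells carrying an MMTV luciferase reporter; series mostly up to about 92 µM; nearly all actives have a fitted effect of over 25% in size.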 Summed up:
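Counter screen for cell viability run in parallel with the AR agonist-mode luciferase assay. MDA-kb2 cells were co-treated with nilutamide (3.0uM final) and compounds, then incubated 16 hr at 37C, and CellTiter-Fluor fluorescence was measured.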

A short description of test [3]: qHTS assay to identify small molecule agonists of the estrogen receptor beta (ER-beta) signaling pathway - cell viability counter screen (AID 1259380). Also: nearly all actives have a fitted effect of over 30% in size. Summed up:
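In this qHTS counter screen, HEK293T cells carrying an ER-beta/UAS beta-lactamase reporter, grown in 2% charcoal-stripped FBS, received compound for 16 hr; ATP-based CellTiter-Glo luminescence was then read after 30 min at room temperature.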

Test [4] is described as follows: qHTS assay to identify small molecule antagonists of the estrogen receptor beta (ER-beta) signaling pathway - cell viability counter screen (AID 1259382).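 Also: HEK293T cells carrying ER-beta-UAS-bla reporter stimulated with estradiol; series mostly up to about 92 µM; nearly all actives have a fitted effect of over 55% in size.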 Summed up: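 HEK293T ER-beta-UAS-bla, 2% charcoal-stripped FBS; compounds + 1nM E2 16 hr 37C; CellTiter-Glo luminescence, 30 min RT.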
The target of test [5] is Estrogen receptor (Homo sapiens) (UniProt P03372). Put plainly: qHTS assay to identify small molecule agonists of the estrogen receptor alpha (ER-alpha) signaling pathway in the presence of an antagonist (AID 1259383; calls by dose curve; also: nearly all actives have a fitted effect of over 15% in size; also: potency is read from the fitted curve at half-maximal effect; as to activation: top concentration of the series differs between compounds). Summed up:
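ER-alpha agonism measured under antagonist challenge: 10.0nM ICI-182,780 (final) plus compound, 15 concentrations, 22hr, VM7Luc4E2 ERE-luciferase cells. Read by luminescence.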

A short description of test [6]: qHTS assay to identify small molecule agonists or antagonists of the thyroid stimulating hormone receptor (TSHR) signaling pathway - wild type cell line counter screen (AID 1259384; calls by dose curve). The method in brief: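 Wild-type Hek293 cells, 800/well, 18 h at 37C, then compound with Ro20-1724 for 30 min RT. cAMP by HTRF (cAMP-d2/anti-cAMP cryptate), 1 h RT, fluorescence read. 15 concentrations, triplicates.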

For test [7], the target named is Thyrotropin receptor (Homo sapiens) (UniProt P16473). Put plainly: qHTS assay to identify small molecule antagonists of the thyroid stimulating hormone receptor (TSHR) signaling pathway (AID 1259385; calls by dose curve; also: nearly all actives have a fitted effect of over 20% in size). Summed up: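 TSHR-HEK293 cells (800/well) plated 18 h, then compounds with Ro20-1724 and TSH at 1.5 ng/mL final, 30 min at room temperature. cAMP quantified by HTRF (cAMP-d2/anti-cAMP-cryptate, 1 h); 15 concentrations in triplicate.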
Thyrotropin receptor (Homo sapiens), sequence (P16473 whole entry, looked up): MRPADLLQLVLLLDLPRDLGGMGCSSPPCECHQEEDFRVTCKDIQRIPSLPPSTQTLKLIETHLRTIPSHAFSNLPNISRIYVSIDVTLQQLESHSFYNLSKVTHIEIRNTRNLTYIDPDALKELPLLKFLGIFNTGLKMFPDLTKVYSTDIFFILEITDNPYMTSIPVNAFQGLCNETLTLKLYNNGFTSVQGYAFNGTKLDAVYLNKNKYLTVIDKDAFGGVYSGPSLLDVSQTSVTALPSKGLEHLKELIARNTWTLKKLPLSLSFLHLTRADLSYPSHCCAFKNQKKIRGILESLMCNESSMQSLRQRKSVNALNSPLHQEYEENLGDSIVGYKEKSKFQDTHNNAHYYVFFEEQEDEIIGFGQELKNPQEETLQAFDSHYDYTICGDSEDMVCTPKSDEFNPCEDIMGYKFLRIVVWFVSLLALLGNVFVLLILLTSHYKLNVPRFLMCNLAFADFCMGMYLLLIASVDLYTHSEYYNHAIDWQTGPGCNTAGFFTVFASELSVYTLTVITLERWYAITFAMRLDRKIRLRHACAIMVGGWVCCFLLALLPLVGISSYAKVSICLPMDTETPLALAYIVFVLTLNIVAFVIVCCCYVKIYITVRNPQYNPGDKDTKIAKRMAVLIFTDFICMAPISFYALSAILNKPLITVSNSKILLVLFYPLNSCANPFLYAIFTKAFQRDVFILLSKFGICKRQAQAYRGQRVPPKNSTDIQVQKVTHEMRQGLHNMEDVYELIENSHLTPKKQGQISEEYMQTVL

Test [8] in a line: qHTS assay to identify small molecule agonists of the estrogen receptor alpha (ER-alpha) signaling pathway in the presence of an antagonist - cell viability counter screen (AID 1259386).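 Also: series mostly up to about 92 µM; cells exposed to compounds for 22 h at 37 °C before the viability read; nearly all actives have a fitted effect of over 30% in size.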 Summed up: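 Steps: 5-day stripped-FBS culture; seed and incubate 24hr; add ICI-182,780 (10.0nM final); pin 15-point compound titration; incubate 22hr at 37C; add CellTiter-Fluor at 21hr; read fluorescence.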

The target of test [9] is Progesterone receptor (Homo sapiens) (UniProt P06401). Put plainly: qHTS assay to identify small molecule agonists of the progesterone receptor (PR) signaling pathway (AID 1346784; calls by dose curve; also: nearly all actives have a fitted effect of over 30% in size). Summed up:
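Agonist mode, quantitative HTS format in a HEK 293T line expressing a UAS-controlled beta-lactamase reporter; 16 hr compound exposure at 37C in 2% charcoal-stripped FBS, then LiveBLAzer B/G FRET fluorescence.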

Test [10] shares this target. Put plainly: qHTS assay to identify small molecule antagonists of the progesterone receptor (PR) signaling pathway (AID 1346795; active = well fitted inhibition curve with a large enough effect in the signal ratio in the repeat runs, not every such curve was filed as active; the % refers to the signal ratio). The method in brief:
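HEK293T PR-UAS-bla reporter cells in charcoal-stripped serum (2%) received compound after a 6 hr settling period, followed by R5020 agonist at 1 nM final; 16 hr incubation preceded the FRET substrate step and fluorescence measurement.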

A short description of test [11]: qHTS assay to identify small molecule antagonists of the progesterone receptor (PR) signaling pathway - cell viability counter screen (AID 1346798). Also: nearly all actives have a fitted effect of over 50% in size. Also: potency is read from the fitted curve at half-maximal effect. The method in brief: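 Same-well multiplex: after 16 hr at 37C with compound and R5020 stimulation, HEK293T cells carrying a UAS-bla reporter received LiveBLAzer substrate (2 hr RT), then CellTiter-Glo (30 min RT) for luminescent viability.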

Test [12] in a line: qHTS assay to identify small molecule agonists of the progesterone receptor (PR) signaling pathway - cell viability counter screen (AID 1346799; calls by dose curve; also: nearly all actives have a fitted effect of over 45% in size). Summed up:
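Counter screen for cytotoxicity: compound-treated PR-UAS-bla HEK293T cells (16 hr, 37C, 5% CO2) were assayed with CellTiter-Glo, luminescence measured after 30 min at room temperature.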

Test [13] is described as follows: qHTS assay to identify small molecule agonists of the TGF-beta/Smad signaling pathway - cell viability counter screen (AID 1346829). Also: top concentration of the series differs between compounds; nearly all actives have a fitted effect of over 45% in size. Summed up: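 Luminescence from CellTiter-Glo, read after a 30 min room-temperature incubation, gives cell viability of SBE-bla HEK 293T cells treated 5 hr with compounds at 37 C.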
Test [14] is described as follows: qHTS assay to identify small molecule agonists of the TGF-beta/Smad signaling pathway (AID 1346859; active = well fitted activation curve with a large enough effect in the signal ratio in the repeat runs, not every such curve was filed as active; the % refers to the signal ratio; also: series mostly up to about 77 µM). Summed up:
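Smad-responsive beta-lactamase reporter cells (HEK 293T) received compounds from DMSO stocks after overnight attachment, were incubated 5 hr, then treated 2 hr with FRET substrate before dual-emission fluorescence measurement (405 nm excitation).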

For test [15], the target named is Thyrotropin-releasing hormone receptor (Homo sapiens) (UniProt P34981). The test can be described thus: qHTS assay to identify small molecule antagonists of the thyrotropin-releasing hormone receptor (TRHR) signaling pathway (AID 1346877; active = well fitted inhibition curve with a large enough effect in the repeat runs, not every such curve was filed as active; also: series mostly up to about 51 µM). The method in brief: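 Human TRHR in HEK293 cells; inhibition of the intracellular calcium rise triggered by 1 nM TRH was followed by fluorescence over 3 min. Compounds were run at 15 concentrations, three replicates each.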
Thyrotropin-releasing hormone receptor (Homo sapiens), sequence (P34981 whole entry, looked up): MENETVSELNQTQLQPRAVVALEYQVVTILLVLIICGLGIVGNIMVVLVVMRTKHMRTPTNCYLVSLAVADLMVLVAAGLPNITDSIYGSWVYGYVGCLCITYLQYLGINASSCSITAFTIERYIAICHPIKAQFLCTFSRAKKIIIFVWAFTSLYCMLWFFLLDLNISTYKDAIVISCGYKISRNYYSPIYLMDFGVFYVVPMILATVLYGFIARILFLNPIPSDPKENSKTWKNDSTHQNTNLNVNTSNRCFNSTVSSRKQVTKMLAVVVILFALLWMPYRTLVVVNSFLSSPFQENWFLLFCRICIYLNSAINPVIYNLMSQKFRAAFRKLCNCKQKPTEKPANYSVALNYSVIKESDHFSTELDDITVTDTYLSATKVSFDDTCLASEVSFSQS

Test [16] shares this target. Put plainly: qHTS assay to identify small molecule agonists of the thyrotropin-releasing hormone receptor (TRHR) signaling pathway (AID 1346891; calls by dose curve;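 also: HEK293 cells expressing TRHR with calcium dye readout; series mostly up to about 58 µM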). The method in brief:
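Agonist-mode calcium mobilisation screen: TRHR-transfected HEK293 cells cultured overnight (18 h), dye-loaded for 2 h at 37 °C, exposed to compounds, and monitored by fluorescence for 3 min.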

Test [17] addresses Androgen receptor (Homo sapiens) (UniProt P10275). The test can be described thus: qHTS assay to identify small molecule agonists of the androgen receptor (AR) signaling pathway in the presence of an antagonist (AID 1259381; calls by dose curve; also: nearly all actives have a fitted effect of over 15% in size). The method in brief: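 AR antagonist background: nilutamide 3.0uM final. Cell line: MDA-kb2, MMTV-driven luciferase, responsive to both AR and GR. Exposure 16hr, 37C, no CO2; ONE-Glo luminescence.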

Test [18] can be described thus: qHTS assay to identify small molecule antagonists of the TGF-beta/Smad signaling pathway - cell viability counter screen (AID 1346824). Also: nearly all actives have a fitted effect of over 50% in size. The method in brief:
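SBE-bla HEK 293T cells, incubated overnight, then compound plus 0.25 ng/mL TGF-beta1 (stock added) for 5 hr at 37 C. Viability was read in the same wells by CellTiter-Glo luminescence after 30 min at room temperature.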

Estrogen receptor (Homo sapiens), sequence (P03372 whole entry, looked up): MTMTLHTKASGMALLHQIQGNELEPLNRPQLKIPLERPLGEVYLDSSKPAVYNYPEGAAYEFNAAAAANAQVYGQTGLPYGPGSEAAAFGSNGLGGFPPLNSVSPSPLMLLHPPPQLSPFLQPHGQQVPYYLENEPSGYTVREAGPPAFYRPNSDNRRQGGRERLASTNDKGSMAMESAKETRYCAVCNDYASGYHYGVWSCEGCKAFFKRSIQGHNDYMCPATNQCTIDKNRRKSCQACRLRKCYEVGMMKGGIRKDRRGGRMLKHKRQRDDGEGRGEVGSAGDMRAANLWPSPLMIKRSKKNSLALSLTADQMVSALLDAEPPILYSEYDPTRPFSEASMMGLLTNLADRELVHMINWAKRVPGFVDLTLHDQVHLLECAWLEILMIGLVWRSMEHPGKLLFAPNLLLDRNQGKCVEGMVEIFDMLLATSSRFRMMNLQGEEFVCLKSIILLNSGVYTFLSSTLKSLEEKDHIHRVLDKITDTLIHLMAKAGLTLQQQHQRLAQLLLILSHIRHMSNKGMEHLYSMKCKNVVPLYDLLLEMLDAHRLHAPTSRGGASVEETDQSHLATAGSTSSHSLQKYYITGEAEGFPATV
Progesterone receptor (Homo sapiens), sequence (P06401 whole entry, looked up): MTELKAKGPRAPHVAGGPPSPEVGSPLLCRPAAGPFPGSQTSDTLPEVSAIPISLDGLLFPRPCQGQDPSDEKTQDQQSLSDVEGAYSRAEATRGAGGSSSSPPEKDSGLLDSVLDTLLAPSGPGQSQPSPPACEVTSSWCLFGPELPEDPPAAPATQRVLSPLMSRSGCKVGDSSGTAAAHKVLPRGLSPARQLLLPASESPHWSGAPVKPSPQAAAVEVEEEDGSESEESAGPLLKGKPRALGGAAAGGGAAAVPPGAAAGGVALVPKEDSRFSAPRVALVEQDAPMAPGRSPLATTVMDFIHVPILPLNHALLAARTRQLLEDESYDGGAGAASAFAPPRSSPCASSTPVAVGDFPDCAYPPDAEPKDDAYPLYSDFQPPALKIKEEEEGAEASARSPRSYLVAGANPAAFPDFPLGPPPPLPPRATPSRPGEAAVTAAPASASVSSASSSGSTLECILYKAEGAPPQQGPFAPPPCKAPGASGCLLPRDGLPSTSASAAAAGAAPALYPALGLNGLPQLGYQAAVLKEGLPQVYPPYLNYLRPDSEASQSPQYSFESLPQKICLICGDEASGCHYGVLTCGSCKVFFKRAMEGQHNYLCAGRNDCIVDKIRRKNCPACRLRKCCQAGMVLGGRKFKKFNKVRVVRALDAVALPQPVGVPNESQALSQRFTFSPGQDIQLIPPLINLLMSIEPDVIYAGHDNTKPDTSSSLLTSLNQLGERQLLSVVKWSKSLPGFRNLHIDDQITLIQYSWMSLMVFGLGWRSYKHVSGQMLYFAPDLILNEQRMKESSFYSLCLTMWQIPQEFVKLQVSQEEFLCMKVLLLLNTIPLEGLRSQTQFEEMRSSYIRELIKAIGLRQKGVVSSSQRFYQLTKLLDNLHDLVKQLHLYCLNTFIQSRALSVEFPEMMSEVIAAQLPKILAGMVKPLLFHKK
Androgen receptor (Homo sapiens), sequence (P10275 whole entry, looked up): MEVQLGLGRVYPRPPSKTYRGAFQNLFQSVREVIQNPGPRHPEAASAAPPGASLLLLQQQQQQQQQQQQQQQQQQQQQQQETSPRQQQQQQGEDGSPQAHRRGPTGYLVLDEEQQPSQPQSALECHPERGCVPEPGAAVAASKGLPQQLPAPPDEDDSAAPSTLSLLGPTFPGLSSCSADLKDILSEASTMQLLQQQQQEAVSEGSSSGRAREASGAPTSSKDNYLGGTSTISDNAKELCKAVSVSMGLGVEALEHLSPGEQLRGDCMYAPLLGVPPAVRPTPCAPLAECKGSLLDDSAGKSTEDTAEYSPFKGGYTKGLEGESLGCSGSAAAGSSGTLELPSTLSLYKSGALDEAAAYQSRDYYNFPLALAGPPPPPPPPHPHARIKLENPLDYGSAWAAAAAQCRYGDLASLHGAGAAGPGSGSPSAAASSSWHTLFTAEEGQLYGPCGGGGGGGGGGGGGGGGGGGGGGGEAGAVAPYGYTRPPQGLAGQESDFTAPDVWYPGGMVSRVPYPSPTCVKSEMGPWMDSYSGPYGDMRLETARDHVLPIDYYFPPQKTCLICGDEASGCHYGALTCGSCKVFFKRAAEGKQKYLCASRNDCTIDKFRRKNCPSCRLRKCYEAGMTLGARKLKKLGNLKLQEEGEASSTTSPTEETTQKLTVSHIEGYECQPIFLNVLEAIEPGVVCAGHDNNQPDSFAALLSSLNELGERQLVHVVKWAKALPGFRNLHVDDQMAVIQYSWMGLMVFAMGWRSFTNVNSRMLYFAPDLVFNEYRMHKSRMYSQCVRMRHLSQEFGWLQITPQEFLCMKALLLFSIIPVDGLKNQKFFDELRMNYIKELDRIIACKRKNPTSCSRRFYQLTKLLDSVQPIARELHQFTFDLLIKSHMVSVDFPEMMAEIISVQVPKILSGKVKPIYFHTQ

Take `Clc1ccc(C(Cl)(Cl)Cl)cc1`: the Potency entry in test [1], in test [2], in [3], in [4], in [5] and in test [6] was “inactive” in each case. Further, the Potency entry in test [7], in test [8], in test [9], in [10], in [11] and in test [12] was “inactive” throughout. For the same molecule, the Potency entry in [13], in test [14] and in test [15] was “inactive” in each case. Besides, in test [16], the molecule was classed as inactive.

Regarding `CCC(=O)Nc1ccc(Cl)c(Cl)c1`, the Potency entry in test [2], in test [4], in test [6], in test [7], in test [8] and in test [9] was “inactive” each time. Besides, the Potency result in test [11], in test [12], in test [18], in [13], in [14] and in [15] was “inactive” each time. Further, the result in test [17] and in test [16] was inactive.

As for `ClCC(Cl)CCl`, the Potency entry in test [1], in [2], in test [3], in test [4], in [6] and in test [7] was “inactive” in each case. Also, the Potency result in [8], in test [9], in [10], in [11], in test [12] and in [18] was “inactive” in each case. The Potency entry in [13], in [14] and in test [15] was “inactive” each time. Further, the call in test [16] was inactive.

With `CCCCOCCOC(C)=O`, the Potency entry in [1], in test [2], in test [3], in test [4], in test [5] and in test [6] was “inactive” in each case. In addition, the Potency result in [7], in [8], in test [9], in test [10], in test [11] and in test [12] was “inactive” each time. Also, the Potency entry in [13], in test [14] and in test [15] was “inactive” throughout. In test [16], the result was inactive.

For `CCOP(=S)(OCC)SCSC(C)(C)C`, the Potency result in test [1], in [2], in [3], in test [4], in [5] and in [6] was “inactive” throughout. The Potency result in [8], in [9], in test [12], in test [18] and in [13] was “inactive” in each case. The Potency in test [11] was 48.6 µM (active).

As for `C[C@]12CCC(=O)C=C1CC[C@@H]1[C@@H]2CC[C@@]2(C)[C@H]1CC[C@]2(C)O`, the Potency in test [1] was 6.16 µM (active); in test [5], 11.3 µM (active) and 10.6 µM (active). In addition, the Potency result in test [2], in test [3], in test [4], in test [6], in test [7] and in test [8] was “inactive” throughout. Besides, the Potency entry in test [10], in test [11], in [13], in [14] and in test [15] was “inactive” in each case. The molecule was classed as inactive in test [16].
